Test results as given in PubChem BioAssay.
Activity calls are given as the source filed them. Unless noted, the rule behind the calls is not given here.

Columns and labels:
[1] = liver-stage malaria parasite load reduction – cell-based, known kinase inhibitor set, luminescence, hepatoma host viability (AID 624392); conditions: Plasmodium liver stage in hepatoma cells, luciferase luminescence, concentration not given here; liver cell % of control: measured here: host liver cell viability; parasite % of control: stronger effect = lower value;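 note: infected cells incubated roughly two days before readout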
[2] = altered dexamethasone sensitivity, NF-kB reporter, cell-based, luciferase, IL-1B stimulus (AID 624486); conditions: IL-1B + dexamethasone, luminescence; percent of negative control (+Dex): actives lie on both sides, concentration not given here; z-score: measured here: IL-1B alone, no Dex;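 for percent of negative control (+Dex): 100% = mean signal of vehicle control wells on the plate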
[3] = C. elegans survival during P. aeruginosa infection – whole organism (AID 651566);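 note: tested at 14 µM; sign flipped so higher z means a lower ratio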; conditions: C. elegans killed by P. aeruginosa, survival ratio
[4] = pro-inflammatory signaling induction in mouse macrophages – cell-based, murine, luminescence (AID 652131); conditions: murine macrophage pro-inflammatory reporter, stronger effect = higher value
[5] = molecular target: Cellular tumor antigen p53 (Homo sapiens) (UniProt P04637); assay: GFP-p53 level modulators in HPV16+ cells – imaging, known kinase inhibitor set, EGFP/DsRed ratio (AID 1053116); conditions: GFP-p53 stability, stronger effect = higher value; EGFP object count: measured here: GFP-p53 positive objects count;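 note: cells exposed to compounds for 24 h at 37 °C before reading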
[6] = inducers of IRF3 signaling, differentiated THP-1 – cell-based, PMA-stimulated THP-1, luminescence (AID 1053176); conditions: PMA-differentiated THP-1, IRF3 reporter luminescence; stronger effect = higher value
[7] = MELAS cybrid and Rieske KO viability enhancers – cell-based, MELAS cybrids, Rieske KO mouse fibroblasts, CellTiter-Glo, primary screen (AID 1508586;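 active = mean z-score across replicates of 1.96 or higher in either the MELAS or the Rieske mutant cell line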;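 note: z relative to plate mean and SD of compound and empty wells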); conditions: low glucose
[8] = MELAS cybrid survival, CellTiter-Glo 48 h, stronger effect = higher value
[9] = Rieske KO mouse fibroblast survival, CellTiter-Glo 72 h

Sequence of Cellular tumor antigen p53 (Homo sapiens) (P04637 whole entry, looked up): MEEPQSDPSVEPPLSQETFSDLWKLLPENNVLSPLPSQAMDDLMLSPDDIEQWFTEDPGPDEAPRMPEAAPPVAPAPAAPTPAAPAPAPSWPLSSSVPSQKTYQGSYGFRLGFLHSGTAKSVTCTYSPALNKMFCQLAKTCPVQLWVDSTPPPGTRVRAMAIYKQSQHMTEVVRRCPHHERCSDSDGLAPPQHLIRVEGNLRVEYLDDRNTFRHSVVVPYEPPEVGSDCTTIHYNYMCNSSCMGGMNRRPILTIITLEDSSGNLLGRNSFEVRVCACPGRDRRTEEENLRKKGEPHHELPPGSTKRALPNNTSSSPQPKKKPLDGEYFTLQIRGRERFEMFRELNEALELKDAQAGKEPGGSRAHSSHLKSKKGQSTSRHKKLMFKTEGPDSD

Row | Structure (SMILES) | liver cell % of control [1] [%] | parasite % of control [1] | percent of negative control (+Dex) [2] | z-score [2] | z-score [3] | z-score [4] | EGFP object count [5] | EGFP/DsRed ratio [5] | fraction signal [6] | z-score [7, 8] | z-score [7, 9]
1 | CS(=O)(=O)CCNCc1ccc(-c2ccc3ncnc(Nc4ccc(OCc5cccc(C(F)(F)F)c5)cc4)c3c2)o1 | 91.4 | 126% (inactive) | 85% (inactive) | -0.68 | -0.1 (inactive) | 0.289 (inactive) | 4.5 | 0.109 (inactive) | 0.018 (inactive) | 0.798 (inactive) | -0.393
2 | CN(C)c1ccc2[nH]c(O)c(C=Nc3ccc(S(N)(=O)=O)cc3)c2c1 | 88.2 | 103% (inactive) | 93% (inactive) | 0.245 | 0.065 (inactive) | 0.675 (inactive) | 6.5 | 0.209 (inactive) | -0.008 (inactive) | 1.57 (inactive) | -0.102
3 | CC(C)=Cc1cccc2[nH]c(O)c(N=Nc3ccc(S(N)(=O)=O)cc3)c12 | 77.9 | 247% (inactive) | 109% (inactive) | 1.89 | -0.155 (inactive) | 0.183 (inactive) | 21.5 | 0.593 (inactive) | 0 (inactive) | 0.633 (inactive) | 0.0676
4 | NS(=O)(=O)c1ccc(Nc2ncc(-c3ccccc3)o2)cc1 | 108 | 123% (inactive) | 117% (inactive) | 0.745 | -0.98 (inactive) | 0.209 (inactive) | 3.5 | 0.0759 (inactive) | -0.0035 (inactive) | 1.06 (inactive) | -0.0466
5 | CCn1c(-c2nonc2N)nc2c(C#CC(C)(C)O)nc(O[C@@H](CN)c3ccccc3)cc21 | 49.4 | 14.1% (inactive) | 132% (inactive) | 3.44 | 0.92 (inactive) | 1 (inactive) | 10.5 | 0.166 (inactive) | 0.0005 (inactive) | 1.1 | 4
6 | CC(=Nc1ccc(S(N)(=O)=O)cc1)c1c(O)[nH]c2ccccc12 | 121 | 234% (inactive) | 176% (active) | 5.95 | -0.905 (inactive) | 6.44 (active) | 0.5 | 0.00933 (inactive) | 0.0025 (inactive) | -0.469 (inactive) | -0.351
7 | Fc1ccc(-c2c(-c3ccncc3)nc3n2CCS3)cc1 | 113 | 89.2% (inactive) | 40% (active) | -5.96 | -1.12 (inactive) | 1.33 (inactive) | 1.5 | 0.0335 (inactive) | -0.0075 (inactive) | -0.499 (inactive) | -0.254
